According to PubChem BioAssay AID1159580 (chemical genetic matrix, 2015):
Several values for one entry are separate records, joined by “and”; a condition that tells them apart may be missing. Equal values may be shown once. Screen size: about 5,500 compounds; about 2,000 (36%) were called active. Not shown: some 18% with an inconclusive outcome. Rule as the data show it: active = normalized growth mostly below about 0.91 (no sharp cut-off); inconclusive = no clear call, values can overlap the other calls; inactive = mostly above about 0.92. The list shows a part of the results.

Assay: chemical genetic growth profiling, strain panel (AID 1159580);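 also: tested at 20 µM; growth read once vehicle control cultures reached saturation at 30 °C; 1 = growth at the plate median or of vehicle wells; lower values mean less growth of the strain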
Settings: S. cerevisiae deletion strains, growth OD

Measured: normalized growth

CN(C)CCC(c1ccc(Br)cc1)c1ccccn1 (centres undefined)
inactive: locus YAL013W, strain DEP1, hits give low values 0.982 and 1 | locus YAL021C, strain ccr4, hits give low values 0.958 | locus YAL026C, strain drs2, hits give low values 0.996 | locus YAL030W, strain snc1, hits give low values 0.975 | locus YAL040C, strain CLN3, hits give low values 1.11 | locus YBL061C, strain skt5, hits give low values 0.991 | locus YBR009C, strain hhf1, hits give low values 0.999 | locus YBR021W, strain FUR4, hits give low values 0.975 | locus YBR023C, strain chs3, hits give low values 0.993 | locus YBR171W, strain sec66, hits give low values 0.974 | locus YBR229C, strain ROT2, hits give low values 0.978 | locus YBR231C, strain swc5, hits give low values 0.983 | locus YBR279W, strain paf1, hits give low values 0.976 | locus YCL011C, strain gbp2, hits give low values 0.97 | locus YCL016C, strain dcc1, hits give low values 0.979 | locus YCL029C, strain bik1, hits give low values 0.979 | locus YCL061C, strain MRC1 (second series), hits give low values 1 | locus YCL069W, strain vba3, hits give low values 0.985 | locus YCR088W, strain abp1, hits give low values 0.983 | locus YDL005C, strain med2, hits give low values 0.975 | locus YDL035C, strain GPR1, hits give low values 0.991 | locus YDL040C, strain nat1, hits give low values 0.967 | locus YDL074C, strain BRE1, hits give low values 0.952 | locus YDL101C, strain DUN1, hits give low values 0.984 | locus YDL134C, strain PPH21, hits give low values 0.983 | locus YDL185W, strain tfp1, hits give low values 0.998 | locus YDL192W, strain arf1, hits give low values 0.997 | locus YDR001C, strain nth1, hits give low values 0.974 | locus YDR069C, strain doa4, hits give low values 0.929 | locus YDR101C, strain arx1, hits give low values 0.967 | locus YDR137W, strain rgp1, hits give low values 1.01 | locus YDR150W, strain NUM1, hits give low values 0.997 and 1.01 | locus YDR159W, strain sac3, hits give low values 0.962 | locus YDR162C, strain NBP2, hits give low values 0.991 | locus YDR195W, strain ref2 0.96 | locus YDR297W, strain sur2, hits give low values 0.973 | locus YDR318W, strain mcm21, hits give low values 0.985 | locus YDR334W, strain swr1, hits give low values 0.956 | locus YDR335W, strain msn5, hits give low values 0.992 | locus YDR388W, hits give low values 0.99 | locus YDR392W, strain spt3, hits give low values 0.997 | locus YDR502C, strain sam2, hits give low values 0.984 | locus YEL003W, strain gim4, hits give low values 0.969 | locus YEL037C, strain rad23, hits give low values 0.981 | locus YEL061C, strain CIN8 (second series), hits give low values 0.989 | locus YEL061C, strain CIN8, hits give low values 0.994 | locus YER002W, strain NOP16, hits give low values 1.01 | locus YER015W, strain faa2, hits give low values 0.992 | locus YER016W, strain bim1, hits give low values 0.935 | locus YER110C, hits give low values 0.985 | locus YER111C, strain swi4, hits give low values 0.977 | locus YER155C, strain BEM2 (second series), hits give low values 1 | locus YER155C, strain BEM2, hits give low values 0.959 | locus YER167W, strain BCK2, hits give low values 0.992 | locus YFR010W, strain ubp6, hits give low values 0.986 | locus YGL078C, strain dbp3, hits give low values 0.987 | locus YGL086W, strain mad1, hits give low values 1 | locus YGL167C, strain pmr1, hits give low values 0.988 | locus YGL173C, strain kem1, hits give low values 0.975 | locus YGL227W, strain vid30, hits give low values 0.985 | locus YGL240W, strain doc1, hits give low values 0.995 | locus YGL248W, strain PDE1, hits give low values 0.974 | locus YGL253W, strain hxk2, hits give low values 0.991 | locus YGR078C, strain PAC10, hits give low values 0.992 and 1.01 | locus YGR135W, strain pre9, hits give low values 0.977 | locus YGR229C, strain SMI1, hits give low values 0.987 | locus YGR252W, strain gcn5, hits give low values 1.04 | locus YHR013C, strain ard1, hits give low values 0.956 | locus YHR027C, strain rpn1, hits give low values 0.952 | locus YHR030C, strain SLT2, hits give low values 0.992 and 0.989 | locus YHR079C, strain IRE1 (second series), hits give low values 0.99 | locus YHR079C, strain IRE1, hits give low values 0.99 | locus YHR094C, strain hxt1, hits give low values 0.994 | locus YHR129C, strain ARP1, hits give low values 0.986 | locus YHR142W, strain chs7, hits give low values 0.995 | locus YHR200W, strain rpn10, hits give low values 0.984 | locus YIL066C, strain RNR3, hits give low values 0.989 | locus YIL073C, strain SPO22, hits give low values 1.04 | locus YIL125W, strain kgd1, hits give low values 0.998 | locus YIR030C, strain dcg1, hits give low values 0.985 | locus YJL092W, strain hpr5, hits give low values 0.967 | locus YJL095W, strain BCK1 (second series), hits give low values 0.972 | locus YJL095W, strain BCK1, hits give low values 0.966 and 0.986 | locus YJL115W, strain asf1, hits give low values 0.941 | locus YJL129C, strain trk1, hits give low values 0.952 | locus YJL134W, strain LCB3, hits give low values 0.989 | locus YJL154C, strain vps35, hits give low values 0.955 | locus YJL164C, strain tpk1, hits give low values 0.991 | locus YJL166W, strain qcr8, hits give low values 0.973 | locus YJL168C, strain set2, hits give low values 0.993 | locus YJL187C, strain SWE1 (second series), hits give low values 0.978 | locus YJR043C, strain POL32, hits give low values 0.983 | locus YJR066W, strain TOR1, hits give low values 0.967 | locus YJR075W, strain HOC1, hits give low values 0.975 and 1.03
